In ChEMBL document CHEMBL2218924, “A broad activity screen in support of a chemogenomic map for kinase signalling research and drug discovery” (Biochem J, 2013):

What was measured:
[1] = molecular target: T1, Muscle, skeletal receptor tyrosine-protein kinase (Homo sapiens) (UniProt O15146); conditions: at 1 µM
T1 sequence (whole entry): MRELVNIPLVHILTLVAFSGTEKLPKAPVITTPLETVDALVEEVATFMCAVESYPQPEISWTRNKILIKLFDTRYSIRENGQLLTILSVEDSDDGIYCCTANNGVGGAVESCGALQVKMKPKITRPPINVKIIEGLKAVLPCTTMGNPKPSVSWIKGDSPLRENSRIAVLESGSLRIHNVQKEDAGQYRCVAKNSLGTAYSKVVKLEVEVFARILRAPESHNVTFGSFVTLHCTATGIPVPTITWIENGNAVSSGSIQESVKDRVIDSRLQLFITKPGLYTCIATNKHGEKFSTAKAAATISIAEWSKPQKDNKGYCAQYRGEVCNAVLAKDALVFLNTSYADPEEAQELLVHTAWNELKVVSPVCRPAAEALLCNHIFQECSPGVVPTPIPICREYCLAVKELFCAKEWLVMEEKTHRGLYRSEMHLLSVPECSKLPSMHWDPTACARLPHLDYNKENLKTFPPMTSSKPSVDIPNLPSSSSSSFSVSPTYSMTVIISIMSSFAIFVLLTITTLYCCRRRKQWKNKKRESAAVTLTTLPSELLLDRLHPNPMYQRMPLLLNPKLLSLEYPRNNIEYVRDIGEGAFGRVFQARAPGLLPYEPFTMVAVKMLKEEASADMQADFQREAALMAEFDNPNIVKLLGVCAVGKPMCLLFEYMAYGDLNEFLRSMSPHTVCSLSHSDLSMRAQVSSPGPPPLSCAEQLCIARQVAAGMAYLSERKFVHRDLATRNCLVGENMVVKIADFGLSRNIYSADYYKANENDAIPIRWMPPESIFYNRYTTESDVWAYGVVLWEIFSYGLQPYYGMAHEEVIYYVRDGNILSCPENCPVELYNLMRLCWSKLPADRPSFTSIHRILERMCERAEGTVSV

[2] = molecular target: T1, Muscle, skeletal receptor tyrosine-protein kinase (Homo sapiens); conditions: at 10 µM
[3] = molecular target: T2, Serine/threonine-protein kinase Nek11 (Homo sapiens) (UniProt Q8NG66); conditions: at 1 µM
T2 sequence (whole entry): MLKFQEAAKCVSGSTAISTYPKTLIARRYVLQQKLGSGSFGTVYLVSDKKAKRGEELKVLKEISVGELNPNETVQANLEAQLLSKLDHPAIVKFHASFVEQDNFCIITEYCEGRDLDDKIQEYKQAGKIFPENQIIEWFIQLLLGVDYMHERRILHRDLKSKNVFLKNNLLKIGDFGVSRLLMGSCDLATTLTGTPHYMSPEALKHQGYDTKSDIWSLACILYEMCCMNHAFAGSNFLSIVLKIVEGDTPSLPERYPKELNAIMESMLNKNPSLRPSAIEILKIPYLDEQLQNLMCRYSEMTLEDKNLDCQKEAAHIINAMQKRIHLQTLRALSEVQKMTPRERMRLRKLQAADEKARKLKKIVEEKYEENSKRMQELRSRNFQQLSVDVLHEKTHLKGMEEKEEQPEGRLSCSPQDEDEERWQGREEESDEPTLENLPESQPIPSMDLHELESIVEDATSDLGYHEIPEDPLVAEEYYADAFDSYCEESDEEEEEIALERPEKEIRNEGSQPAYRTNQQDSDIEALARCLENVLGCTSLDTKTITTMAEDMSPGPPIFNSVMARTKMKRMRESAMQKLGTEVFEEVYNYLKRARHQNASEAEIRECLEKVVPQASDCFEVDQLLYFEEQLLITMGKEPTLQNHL

[4] = molecular target: T2, Serine/threonine-protein kinase Nek11 (Homo sapiens); conditions: at 10 µM
[5] = molecular target: T3, Serine/threonine-protein kinase Nek2 (Homo sapiens) (UniProt P51955); conditions: at 1 µM
T3 sequence (whole entry): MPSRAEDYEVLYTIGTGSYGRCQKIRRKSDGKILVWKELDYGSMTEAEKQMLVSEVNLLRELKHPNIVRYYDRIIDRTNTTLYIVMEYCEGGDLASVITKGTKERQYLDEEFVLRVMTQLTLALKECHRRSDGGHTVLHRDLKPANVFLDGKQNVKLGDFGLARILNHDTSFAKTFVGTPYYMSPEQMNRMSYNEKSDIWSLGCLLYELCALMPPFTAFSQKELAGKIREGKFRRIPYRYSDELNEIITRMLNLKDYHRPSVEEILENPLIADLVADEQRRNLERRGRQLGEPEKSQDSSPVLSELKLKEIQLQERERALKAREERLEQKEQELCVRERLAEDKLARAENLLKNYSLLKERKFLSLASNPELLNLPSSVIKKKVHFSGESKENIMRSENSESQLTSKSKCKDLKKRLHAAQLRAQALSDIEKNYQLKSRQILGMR

[6] = molecular target: T3, Serine/threonine-protein kinase Nek2 (Homo sapiens); conditions: at 10 µM
[7] = molecular target: T4, Serine/threonine-protein kinase Nek3 (Homo sapiens) (UniProt P51956); conditions: at 10 µM
T4 sequence (whole entry): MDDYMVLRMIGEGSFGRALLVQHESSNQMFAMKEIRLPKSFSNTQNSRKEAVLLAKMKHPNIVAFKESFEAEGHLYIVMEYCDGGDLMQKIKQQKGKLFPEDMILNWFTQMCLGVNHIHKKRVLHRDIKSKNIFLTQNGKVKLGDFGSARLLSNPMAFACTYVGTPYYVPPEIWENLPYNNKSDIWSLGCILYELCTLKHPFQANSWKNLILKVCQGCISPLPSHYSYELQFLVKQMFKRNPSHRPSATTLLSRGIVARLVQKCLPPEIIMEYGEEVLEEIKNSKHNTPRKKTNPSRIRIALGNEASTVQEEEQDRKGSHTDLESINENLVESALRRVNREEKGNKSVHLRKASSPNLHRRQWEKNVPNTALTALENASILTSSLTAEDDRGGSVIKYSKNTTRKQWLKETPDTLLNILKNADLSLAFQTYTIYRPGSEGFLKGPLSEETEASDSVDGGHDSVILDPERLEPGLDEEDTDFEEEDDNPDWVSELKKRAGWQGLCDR

[8] = molecular target: Serine/threonine-protein kinase tousled-like 2 (Homo sapiens) (UniProt Q86UE8); conditions: at 1 µM
[9] = molecular target: Serine/threonine-protein kinase tousled-like 2 (Homo sapiens) (UniProt Q86UE8); conditions: at 10 µM
[10] = molecular target: T4, Serine/threonine-protein kinase Nek3 (Homo sapiens); conditions: at 1 µM

Sequence of Serine/threonine-protein kinase tousled-like 2 (Homo sapiens) (Q86UE8 whole entry, looked up): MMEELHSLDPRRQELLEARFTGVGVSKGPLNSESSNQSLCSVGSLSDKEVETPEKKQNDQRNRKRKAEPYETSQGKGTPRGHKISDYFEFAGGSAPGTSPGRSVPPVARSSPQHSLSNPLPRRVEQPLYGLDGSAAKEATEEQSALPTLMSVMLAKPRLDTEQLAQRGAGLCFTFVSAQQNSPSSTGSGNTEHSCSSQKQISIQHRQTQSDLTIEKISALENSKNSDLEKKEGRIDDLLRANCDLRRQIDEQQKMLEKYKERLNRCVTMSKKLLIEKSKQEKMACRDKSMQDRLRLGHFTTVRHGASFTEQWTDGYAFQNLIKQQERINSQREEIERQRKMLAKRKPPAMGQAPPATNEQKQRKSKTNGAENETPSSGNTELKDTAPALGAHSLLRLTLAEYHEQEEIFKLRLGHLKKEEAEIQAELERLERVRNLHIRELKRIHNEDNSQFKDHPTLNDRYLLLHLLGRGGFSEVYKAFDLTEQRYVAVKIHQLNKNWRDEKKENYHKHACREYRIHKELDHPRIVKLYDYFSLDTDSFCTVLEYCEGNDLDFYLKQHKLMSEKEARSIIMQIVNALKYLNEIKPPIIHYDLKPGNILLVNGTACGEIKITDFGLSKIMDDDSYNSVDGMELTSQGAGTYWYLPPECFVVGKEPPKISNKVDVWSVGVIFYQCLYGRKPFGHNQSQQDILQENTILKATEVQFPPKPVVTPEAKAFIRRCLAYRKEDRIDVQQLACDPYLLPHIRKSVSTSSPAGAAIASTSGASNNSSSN

| Structure (SMILES) | residual activity [1] | residual activity [2] | residual activity [3] | residual activity [4] | residual activity [5] | residual activity [6] | residual activity [7] | residual activity [8] | residual activity [9] | residual activity [10] |
| --- | --- | --- | --- | --- | --- | --- | --- | --- | --- | --- |
| O=c1cc(N2CCOCC2)oc2c1ccc1ccccc12 | 100% | 87% | 98% | 75% | 79% | 84% | 79% | 101% | 92% | – |
| O=c1cc(N2CCNCC2)oc2c(-c3ccccc3)cccc12 | 92% | 78% | 104% | 105% | 84% | 92% | 76% | – | 91% | 101% |
| O=C(NC(NC(=S)Nc1ccc(F)c([N+](=O)[O-])c1)C(Cl)(Cl)Cl)C(c1ccccc1)c1ccccc1 (stereo unspecified) | 85% | 98% | 86% | 49% | 90% | 88% | 89% | 99% | 94% | 94% |
| NCCNc1ncc(C(N)=O)c(Nc2cccc(C(F)(F)F)c2)n1 | 107% | 75% | 71% | 80% | – | – | 78% | – | – | 106% |
| Cn1c2ccccc2c2c3c(c4c5ccccc5n(CCC#N)c4c21)CNC3=O | 32% | 37% | 49% | 60% | 76% | 82% | – | – | – | 100% |
| O=C(O)/C=C/c1cc(Br)c(Br)c(Br)c1Br | 106% | 98% | 85% | 54% | – | – | 108% | 101% | 93% | 81% |
| O=C1NC(=O)C(c2c[nH]c3ccccc23)=C1c1c[nH]c2ccccc12 | – | 60% | 63% | 59% | – | – | – | 51% | 9% | – |
| CC(C)(C)c1nc2c3ccc(F)cc3c3c(=O)[nH]ccc3c2[nH]1 | – | – | 98% | 55% | – | 102% | – | – | – | – |
| CC(C)N(CCC(=O)c1ccc2ccccc2c1)Cc1ccccc1 | 87% | 79% | – | – | 81% | 88% | – | 86% | 80% | – |
| N#C/C(=C\c1ccc(O)c(O)c1)C(=O)NCc1ccccc1 | – | – | 103% | 103% | – | – | – | – | 85% | – |
| Nc1ncnc2c1c(-c1ccc(Oc3ccccc3)cc1)cn2C1CCCC1 | 83% | 37% | 102% | – | 77% | 69% | 55% | 92% | 82% | 105% |
| O=C1NC(=O)C(c2cn(CCCO)c3ncccc23)=C1c1cnccn1 | 81% | 84% | 72% | 82% | – | – | – | 98% | 82% | – |
| N#C/C(=C1/Nc2ccccc2S1)c1ccnc(NCCc2cccnc2)n1 | – | – | 45% | 6% | – | 82% | – | – | – | – |
| Fc1ccc(-c2nc3n(c2-c2ccncc2)CCS3)cc1 | – | – | 77% | 83% | – | – | – | – | – | – |
| c1ccc(-c2cnc(Nc3ccc(OCCN4CCCC4)cc3)s2)cc1 | 4% | 0% | 81% | 76% | – | – | 76% | 105% | 81% | 115% |
| O=C1NC(=O)C(c2cn(CCCn3ccnc3)c3ccccc23)=C1Nc1ccccc1 | 77% | 65% | 59% | 44% | – | – | 104% | 44% | 7% | 110% |
| O=S(=O)(c1cccc2cnccc12)N1CCCNCC1 | – | – | – | – | – | 100% | – | – | – | – |
| Nc1nccc(-c2c(-c3ccc(F)cc3)ncn2C2CCNCC2)n1 | – | – | 68% | 77% | – | – | – | – | – | – |
| COc1cc2nccc(Oc3ccc(NC(=O)Nc4cc(C)on4)c(Cl)c3)c2cc1OC | 17% | 3% | 77% | – | – | – | – | 104% | 100% | – |

| Structure (SMILES) | residual activity [1] | residual activity [2] | residual activity [3] | residual activity [4] | residual activity [5] | residual activity [6] | residual activity [7] | residual activity [8] | residual activity [9] | residual activity [10] |
| --- | --- | --- | --- | --- | --- | --- | --- | --- | --- | --- |
| Nc1ncnc2c1cnn2-c1ccccc1 | – | 88% | 79% | 88% | 83% | 99% | 91% | – | – | – |
| Oc1cccc(-c2nc(N3CCOCC3)c3oc4ncccc4c3n2)c1 | – | – | 98% | 98% | – | – | 69% | – | 95% | 117% |
| COc1ccc(CNC(=O)Nc2ncc([N+](=O)[O-])s2)cc1 | 68% | 67% | 51% | 66% | – | – | – | – | 74% | – |
| Nc1nc(Nc2ccc(S(N)(=O)=O)cc2)nn1C(=O)c1c(F)cccc1F | – | 20% | 56% | – | 96% | 70% | 71% | 68% | 17% | – |
| COc1cc2ncnc(Nc3cccc(Cl)c3)c2cc1OC | 121% | 101% | – | – | – | 111% | – | 119% | 101% | 111% |
| N#Cc1c(NC(=O)c2cccc3ccccc23)sc2c1CCCC2 | 96% | 78% | 82% | 72% | – | – | – | 100% | 96% | 76% |
| O=c1c(-c2ccc(F)cc2)c(-c2ccncc2)[nH]n1-c1ccc(Cl)cc1 | – | – | 81% | 78% | – | – | – | – | – | – |
| COc1cc2c(cc1OC)-c1n[nH]c(Nc3cccc(F)c3)c1C2 | – | – | – | – | 82% | 80% | 100% | – | – | 114% |
| NC(=O)c1ccc(-c2nc(-c3ccc4c(c3)OCCO4)c(-c3ccccn3)[nH]2)cc1 | – | – | 57% | 65% | 95% | 91% | 93% | 91% | 87% | 85% |
| O=C(Nc1nc2ccccc2n1CCN1CCOCC1)c1cccc([N+](=O)[O-])c1 | – | – | 84% | 74% | 75% | – | 85% | – | – | 106% |
| COc1ccc(COc2ccc(Cc3cnc(N)nc3N)cc2OC)cc1 | – | – | 110% | 115% | – | – | – | – | – | – |
| O=C(c1ccccc1)c1ccc(N2CCOCC2)cc1O | – | 86% | 89% | – | 90% | – | – | – | – | – |
| CCOC(=O)c1c(C)[nH]c(/C=C2\C(=O)Nc3ccccc32)c1C | – | – | 97% | 98% | – | – | – | – | 98% | – |
| O=c1cc(N2CCOCC2)oc2c(-c3ccccc3)cccc12 | – | – | – | – | 81% | – | – | – | – | – |
| Cc1cc(C)c(/C=C2\C(=O)Nc3ccccc32)[nH]1 | – | 12% | – | 98% | – | – | 106% | 105% | 62% | – |
| O=C1Cc2c([nH]c3ccc(Br)cc23)-c2ccccc2N1 | 42% | 3% | – | – | 95% | 80% | 72% | 89% | 78% | 81% |
| CN([C@@H](Cc1ccc(OS(=O)(=O)c2cccc3cnccc23)cc1)C(=O)N1CCN(c2ccccc2)CC1)S(=O)(=O)c1cccc2cnccc12 | 115% | – | – | – | – | – | 99% | – | – | 99% |
| Nc1ncnc2[nH]nc(Nc3ccc(F)cc3)c12 | – | 76% | 57% | 42% | – | – | 81% | 105% | – | 82% |
